Reference: PubChem BioAssay (NCI)
This is part of a sample that, as a whole, favours compounds with a hit. Of some 79,000 tested, about 15% had one in any assay. Unmarked numbers belong to inactive results. Activity calls are given as the source filed them. No stated cut-off is given here; in the data, active means growth inhibition above about 70%; inactive means the rest.

What was measured:
[1] = NCI Yeast Anticancer Drug Screen. Data for the rad50 strain (AID 155);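 further: 0% = growth of vehicle-only cultures of the same strain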; conditions: S. cerevisiae rad50 strain growth inhibition, stronger effect = higher value
In short: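 Vehicle-treated cultures provide the reference for the growth inhibition reported for compound-exposed, repair-deficient yeast.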

[2] = NCI Yeast Anticancer Drug Screen. Data for the mec2-1 strain (AID 157); conditions: S. cerevisiae mec2-1 strain, stronger effect = higher value
In short: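 mec2-1 yeast strain, carrying an alteration in DNA damage repair or cell cycle control, was exposed to compounds; growth inhibition was measured relative to vehicle-treated controls.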

[3] = NCI Yeast Anticancer Drug Screen. Data for the sgs1 mgt1 strain (AID 161);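 further: 0% = growth of cultures given vehicle only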; conditions: S. cerevisiae sgs1 mgt1 strain, stronger effect = higher value
In short: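 Yeast cells carrying a defined DNA-repair defect were exposed to test compounds. Growth inhibition was measured relative to vehicle-treated controls.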

[4] = NCI Yeast Anticancer Drug Screen. Data for the cln2 rad14 strain (AID 165);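 further: 0% = growth equal to vehicle treated cultures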; conditions: S. cerevisiae cln2 rad14 strain, stronger effect = higher value
In short: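 Yeast carrying cln2 and rad14 alterations (cell cycle control and DNA damage repair) were exposed to compounds. Growth inhibition was measured against vehicle-treated controls.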

[5] = NCI Yeast Anticancer Drug Screen. Data for the bub3 strain (AID 167); conditions: S. cerevisiae bub3 mutant strain, stronger effect = higher value
In short: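 Mutant yeast screening strain plus compound; vehicle-treated cultures serve as the 0% inhibition reference.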

[6] = NCI Yeast Anticancer Drug Screen. Data for the mlh1 rad18 strain (AID 175); conditions: S. cerevisiae mlh1 rad18 strain growth inhibition, stronger effect = higher value
In short: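 Growth inhibition of the yeast strain was measured after compound exposure and expressed relative to vehicle-treated controls. The strain carries defined defects in DNA damage repair.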

[7] = at 5.0 µM (retest, dose inferred, filed as 0.5)
[8] = at 50.0 µM (retest, dose inferred, filed as 5.0)

SMILES | growth inhibition [1, 7] | growth inhibition [1, 8] | growth inhibition ([1]; at 50.0 µM) | growth inhibition [2, 7] | growth inhibition [2, 8] | growth inhibition ([2]; at 50.0 µM) | growth inhibition [3, 7] | growth inhibition [3, 8] | growth inhibition ([3]; at 50.0 µM) | growth inhibition [4, 7] | growth inhibition [4, 8] | growth inhibition ([4]; at 50.0 µM) | growth inhibition [5, 7] | growth inhibition [5, 8] | growth inhibition ([5]; at 50.0 µM) | growth inhibition [6, 7] | growth inhibition [6, 8] | growth inhibition ([6]; at 50.0 µM)
C=C(C)C(=O)OC1CCC2(C)C(CCC3C2CCC2(C)C(c4ccc(=O)oc4)CC4OC432)C1 (centres undefined) | 7% | 67% | 71.9% (active) | 7% | 48% | 66.7% | -10% | 57% | 63.8% | 26% | 64% | 60.2% | 16% | 80% (active) | 71.3% (active) | 21% | 73% (active) | 63.9%
CC(C)C(=O)CP(=O)(O)O | -10% | 6% | -18.1% | 8% | -2% | -22.6% | -9% | -4% | -30.5% | -31% | -13% | 70.2% (active) | 7% | 4% | -21.6% | 7% | 9% | -7.2%
C/C(=N\Nc1ccccn1)C1CC[N-]C2C(O)CCCC12.C/C(=N\Nc1ccccn1)C1CC[N-]C2C(O)CCCC12.[Cu+2] (centres undefined) | 98% (active) | 98% (active) | 99% (active) | 99% (active) | 99% (active) | 99.5% (active) | 98% (active) | 99% (active) | 99.4% (active) | 98% (active) | 97% (active) | 98.9% (active) | 99% (active) | 98% (active) | 99% (active) | 99% (active) | 98% (active) | 99.3% (active)
ClCCCCCl | 13% | -2% | 32.2% | -4% | -2% | 16.8% | 5% | -5% | -18.9% | 5% | -6% | 41% | 4% | 0% | -17.6% | 4% | -1% | 26.6%
CC(Br)c1ccccc1 (centres undefined) | 1% | 17% | 50.2% | 1% | 10% | 26.6% | 2% | 14% | 40.6% | 3% | 7% | -2.05% | 6% | 42% | 65.8% | 5% | 21% | 79.6% (active)
[Cl][Hg][Cl] | 99% (active) | 99% (active) | 91.3% (active) | 100% (active) | 100% (active) | 93.3% (active) | 100% (active) | 100% (active) | 94% (active) | 99% (active) | 99% (active) | 92.3% (active) | 100% (active) | 92% (active) | 93.1% (active) | 100% (active) | 99% (active) | 92.4% (active)
c1ccc(P(CC[As](c2ccccc2)c2ccccc2)CC[As](c2ccccc2)c2ccccc2)cc1 | 95% (active) | 95% (active) | 89% (active) | 81% (active) | 81% (active) | 90.8% (active) | 47% | 47% | 88.5% (active) | 76% (active) | 76% (active) | 89.3% (active) | 84% (active) | 84% (active) | 90.8% (active) | 80% (active) | 80% (active) | 88.6% (active)
CC1CCC2(OC1)OC1CC3C4CC=C5CC(OC6OC(CO)C(OC7OC(C)C(OC8OC(C)C(O)C(O)C8O)C(O)C7O)C(O)C6OC6OC(C)C(O)C(O)C6O)CCC5(C)C4CCC3(C)C1C2C (centres undefined) | 100% (active) | 94% (active) | 87.3% (active) | 99% (active) | 96% (active) | 81.5% (active) | 99% (active) | 95% (active) | 84% (active) | 99% (active) | 95% (active) | 86.7% (active) | 99% (active) | 95% (active) | 89.2% (active) | 98% (active) | 91% (active) | 86.5% (active)
